Assay outcomes from PubChem.
Only a selection was taken, and hits are over-represented in it overall.
Tgondii IFNg: T. gondii growth inhibition with IFN-gamma, primary screen, cell-based. Toxoplasma gondii growth in IFN-gamma-treated host cells; hits give low values. activity change, negative = inhibition, % (concentration not given with the values). 69,000 tested, 3.8% active; in the data active = activity change below about -70%, passing the limit was not always enough;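 also: host cells are HeLa cells infected with Toxoplasma gondii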
Of the large screens only hits and unclear results are named; the others gave an inactive call; ! = repeats disagree.

C[C@@H]1CN([C@H](C)CO)C(=O)c2ccccc2-c2ccccc2CO[C@H]1CN(C)C(=O)Nc1cccc(C(F)(F)F)c1	none
Cc1cccnc1C(Cc1ccsc1)NC(=O)CN(C)C1CCS(=O)(=O)C1 (centres undefined)	none
C=CCNc1ccccc1C(=O)N1CCOCC1CC(=O)O (centres undefined)	none
CCn1c(C2CCCN(Cc3ncc(C)[nH]3)C2)nn(CCN(C)C)c1=O (centres undefined)	none
C[C@]12OC(C[C@]1(O)CO)n1c3ccccc3c3c4c(c5c6ccccc6n2c5c31)CNC4=O	Tgondii IFNg -82
Cc1oc(-c2cccc(Cl)c2)nc1CSc1nc2c(=O)[nH]cnc2n1-c1ccccc1	Tgondii IFNg -84
Cc1ccc(-c2nc(Cn3nnc(C(=O)Nc4ccccc4)c3C)c(C)o2)cc1	none
Cc1oc(-c2ccc(Cl)cc2)nc1CSc1nc2c(=O)[nH]cnc2n1-c1ccccc1	none
COc1ccc(-c2ccc3c(c2)[C@@H]2[C@@H](CCN2C(=O)Nc2ccccc2OC)[C@@H](CO)N3C)cc1	Tgondii IFNg -72
COc1ccc(NS(=O)(=O)c2ccc(NC(=O)c3cc4ccccc4o3)cc2)cc1	Tgondii IFNg -71
CN1CC2(CCCCN2C(=O)Cc2ccccc2)CC1=O (centres undefined)	none
COc1cccc(CC(=O)N2CCC3(CC2)Nc2ccc(Cl)cc2-n2cccc23)c1	none
Cc1cccc(-c2nc(Cn3nnc(C(=O)NCc4cccc(Cl)c4)c3C)c(C)o2)c1	Tgondii IFNg -97
COc1ccc(C(C)NC2CCN(C)CC2)cc1 (centres undefined)	none
CC(=O)NCCc1csc(C2CCCN(C(=O)/C=C/c3ccc(C)cc3)C2)n1 (centres undefined)	none
Cc1ccc2[nH]cc(CCNC(=O)C3CCCN(C(=O)c4[nH]c(C)cc4C)C3)c2c1 (centres undefined)	none
COc1cc(OC)cc(-c2nc(N)c3c(C)c(-c4ccc(OC)c(OC)c4)sc3n2)c1	none
CC(C)(C)c1ccc(OCC(=O)N2CCOC(c3[nH]ncc3-c3ccnc(N)c3)C2)cc1 (centres undefined)	none
COc1ccc(Nc2nc(NC(=O)Nc3ccc(Cl)cc3)n[nH]2)cc1	none
Cc1cc(-c2cnc(NCc3c(C)nn(-c4ccccc4)c3C)nc2-c2ccco2)on1	none
CCOc1ccc2[nH]c(=O)c(CN3CCCCC3c3nc(C)no3)cc2c1 (centres undefined)	none
O=C(NCCc1csc(-c2ccc(Cl)cc2)n1)C(=O)Nc1ccc(F)cc1	none
CS(=O)(=O)N1Cc2nccn2CC(COCc2cccnc2)C1 (centres undefined)	none
CC1=CC[C@@H]2CN(C(=O)c3cc(Cn4ccc5ccccc54)[nH]n3)C[C@@H]2C1	none
CCO[C@@H]1CCN(S(=O)(=O)N(C)C)[C@@H]2CCO[C@H]21	Tgondii IFNg -82
c1coc(-c2cnc(NCc3ccc4c(c3)OCO4)nc2-c2ccco2)c1	none
CCOC(=O)c1ccc(S(=O)(=O)n2c(Cc3cccs3)nc3ccccc32)cc1	none
COc1cccc(CC(=O)Nc2ccc(-c3nc(Cn4cccn4)c(C)o3)cc2)c1	none
O=C(c1ccc2c3c(cccc13)CC2)C1CCCN(Cc2cccc(OCCO)c2)C1 (centres undefined)	none
COc1ccc(CC2CN(C(=O)c3cccc(-c4ncc[nH]4)c3)CCO2)cc1 (centres undefined)	none
C[C@]12CCC3c4ccc(O)cc4CCC3C1CCC2=O (some centres undefined)	Tgondii IFNg -79
Cc1ccc(-n2sc(=O)n(Cc3ccc(F)cc3)c2=O)cc1	none
CCOC(=O)c1sc(NC(=O)CSc2nnc(-c3ccco3)o2)nc1C	none
COCC1CN(Cc2cnn(C)c2)Cc2nnn(CC3CC3)c21 (centres undefined)	none
CCc1ccc(NC(=O)CN2C(=O)CCc3cc(S(=O)(=O)N4CCCCC4)ccc32)cc1	Tgondii IFNg -97
CC(=O)Nc1ccc(-c2c(-c3ccccc3)ncn2Cc2ccco2)cc1	none
CCC(=O)N1CCCCC1c1nnc(C2CCN(S(=O)(=O)CC)CC2)o1 (centres undefined)	none
C=CCN(CC=C)C(=O)Nc1ccc2nsnc2c1	Tgondii IFNg -81
Cc1nccnc1-c1ccnn1C(=O)Nc1cc(Cl)cc(Cl)c1	Tgondii IFNg -81.7
CCN(CC)Cc1cnc2c(C(=O)N3CCn4cccc4C3C)cnn2c1 (centres undefined)	none
O=C(c1ccc[nH]1)N1CCCC2(COCCN(c3cccc(F)c3)C2)C1 (centres undefined)	none
Cn1c(CNC(=O)C2CCC2)nc2c1CN(S(=O)(=O)c1ccc(F)cc1)CC2	none
O=C(Oc1ccc(Cl)c2cccnc12)c1cccnc1	none
Cc1nc(C)c(CC(=O)N2CCc3[nH]c4ccc(F)cc4c3C2)c(=O)[nH]1	none
O=C(c1ccc(F)c(F)c1Nc1ccc(I)cc1F)N1CC(O)([C@@H]2CCCCN2)C1	none
Cc1nc(-c2ccc(-n3ccnc3-c3cc(CC(C)C)[nH]n3)cc2)n[nH]1	none
COc1ccccc1-c1nc(Cn2nnc(C(=O)Nc3cc(C)cc(C)c3)c2C)c(C)o1	none
CCN(CC)CCOC(=O)C(c1ccccc1)C1CCCCC1 (centres undefined)	Tgondii IFNg -77!
Cc1ccc(-c2nc(CSc3nc4c(=O)[nH]cnc4n3-c3ccc(C)cc3)c(C)o2)cc1	Tgondii IFNg -95
CC(C)C(=O)N1CC(c2ncn3ccccc23)C1	none
COc1cccc(-c2nc(Cn3nnc(C(=O)Nc4cc(Cl)ccc4C)c3C)c(C)o2)c1OC	none
Cc1ccoc1C(=O)N(Cc1ccsc1)CC1CCCO1 (centres undefined)	none
CCOC(=O)c1nc(N(C)c2ccccc2F)c2ccccc2n1	none
Clc1ccc(-n2ncc3c(NCCc4ccccc4)ncnc32)cc1	none
O=C(CC1COCCN1)N1CCN(c2nnc(C(F)(F)F)s2)CC1 (centres undefined)	none
FC(F)(F)c1cccc(N2CCN(c3nc(-c4ccc(Cl)cc4)nc4ccccc34)CC2)c1	none
O=C(Nc1cccc(C(F)(F)F)c1)N1CCC2(CC1)Nc1ccccc1-n1cccc12	none
COc1ccc(NC(=O)c2nnn(Cc3nc(-c4ccc(Cl)cc4)oc3C)c2C)cc1	none
CCC(=O)Nc1ccc(S(=O)(=O)N2CCC3(CC2)Nc2cc(C)ccc2-n2cccc23)cc1	none
